Source: PubChem BioAssay
CIT2-GFP yeast = modulators of CIT2-GFP expression in yeast, primary screen, S. cerevisiae, GFP fusion, multiplex flow cytometry, MLPCN library. 320,000 tested, 0.065% active. GFP response vs DMSO, % at 10 µM. S. cerevisiae CIT2-GFP strain, 3 h; 100 means same as DMSO wells;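 active = GFP response relative to DMSO above a set limit, near the screen mean plus 3 SD, cut at about 150% in these data; inconclusive = Fewer than 70 cells measured for a yeast strain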;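 note: ratio of well median GFP fluorescence to mean of DMSO wells on the plate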
GASC-1 inh = inhibitors of GASC-1 histone demethylase, primary screen, biochemical, fluorescence, DELFIA europium. GST-JMJD2C(1-420) H3K9me3 demethylation. Lysine-specific demethylase 4C (Homo sapiens), Q9H3R0. 330,000 tested, 0.069% active. AID 2099, 2009. inhibition, % at 2.35 µM;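 active = more than half of a compound's replicate wells show inhibition beyond 50%, single wells judged on their own value; inconclusive = some, but no more than half, of replicates pass 50% inhibition; inactive = no replicate passes 50% inhibition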;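 note: signal counts dimethyl H3K9 product captured on neutravidin plate; 0% = median of DMSO wells and 100% = 0.3 times that DMSO median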
Target sequence (Q9H3R0 1-420 limits assumed): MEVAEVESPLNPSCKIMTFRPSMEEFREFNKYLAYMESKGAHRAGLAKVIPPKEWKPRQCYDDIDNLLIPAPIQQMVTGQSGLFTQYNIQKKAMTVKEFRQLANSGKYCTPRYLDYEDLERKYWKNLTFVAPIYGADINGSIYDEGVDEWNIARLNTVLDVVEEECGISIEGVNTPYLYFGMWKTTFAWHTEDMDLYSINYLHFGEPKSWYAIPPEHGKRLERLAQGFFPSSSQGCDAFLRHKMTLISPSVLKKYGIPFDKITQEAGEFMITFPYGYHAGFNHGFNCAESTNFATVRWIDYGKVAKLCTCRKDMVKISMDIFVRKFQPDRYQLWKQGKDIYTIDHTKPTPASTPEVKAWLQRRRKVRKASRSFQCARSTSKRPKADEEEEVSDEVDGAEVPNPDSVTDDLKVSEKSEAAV
MEP2-GFP yeast = modulators of MEP2-GFP levels in yeast, primary screen, S. cerevisiae, multiplex flow cytometry, MLPCN library | S. cerevisiae MEP2-GFP strain, 3 h; 100% = DMSO control level | GFP response vs DMSO, % at 10 µM | AID 2016, 2009 | 330,000 tested, 0.51% active;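 active = GFP response versus DMSO above a set limit, roughly screen mean plus 3 SD, cut at about 180% in these data; inconclusive = fewer than 70 cells counted for a yeast strain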;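 note: median GFP fluorescence of the barcode-gated MEP2-GFP cells per well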
AGP1-GFP MLPCN = modulators of AGP1-GFP expression in yeast TOR pathway, primary screen, cell-based, multiplex flow cytometry, S. cerevisiae, MLPCN library; 3 h; GFP as percent of DMSO wells; GFP response vs DMSO, % at 10 µM; 320,000 tested, 0.02% active;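 active = GFP response relative to DMSO above a set limit, near screen average plus 3 SD, cut at about 150% in these data; inconclusive = fewer than 70 cells counted for the yeast strain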;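 note: median GFP channel fluorescence of the gated AGP1 strain per well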
LAP4 TOR yeast = modulators of LAP4-GFP expression in yeast, primary screen, S. cerevisiae, multiplex flow cytometry, MLPCN library | AID 2023, 2009 | GFP response vs DMSO, % at 10 µM | 3 h; median GFP as percent of DMSO wells | 320,000 tested, 0.34% active;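 active = GFP response vs DMSO above a set limit, about the screen mean plus 3 SD, cut at about 150% in these data; inconclusive = under 70 cell events counted for the yeast strain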
RPL19A TOR yeast = RPL19A-GFP expression modulators in yeast, primary screen, cell-based, S. cerevisiae, multiplex flow cytometry, MLPCN; 330,000 tested, 0.3% active; S. cerevisiae RPL19A-GFP strain, 3 h; active compounds read low; percent response vs DMSO, % at 10 µM; AID 2025, 2009;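 active = percent response vs DMSO below 50%; inconclusive = fewer than 70 events counted for the yeast strain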;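 note: median channel GFP fluorescence of the barcoded RPL19A-GFP strain; ratio of sample median GFP to plate DMSO average so 100% = DMSO; lower means less RPL19A-GFP as with rapamycin TOR inhibition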
Starred values were filed as active, the others as inactive; u = inconclusive; x = no result given; + = active, no number; [ ] = remark or other dose. A selection: hits, their analogues and other compounds. The true share with any hit is near 0.97%.

SMILES	CIT2-GFP yeast	GASC-1 inh	MEP2-GFP yeast	AGP1-GFP MLPCN	LAP4 TOR yeast	RPL19A TOR yeast
CCN1CCN(CCNC(=O)c2ccc3nc(-c4cccc(C)c4)c(-c4cccc(C)c4)nc3c2)CC1	u	3.1	137.5	u	79.5	16.1*[may fluoresce violet]
COC(=O)C(C(=O)Nc1ccccc1C)C1CCCCCC1 (centres undefined)	89.3	2.7	95.7	92.5	92.3	99.1
Cc1cccn2c(=O)c3cc(C#N)c(=NC(=O)c4ccccc4)n(Cc4ccco4)c3nc12	u	13.8	256.8*[may fluoresce violet]	22.4	95.8	43.7*[may fluoresce violet]
NC(=O)c1sc(-c2ccsc2)cc1NS(=O)(=O)c1ccc(C(F)(F)F)cc1	x	-29.1	103.5	x	x	104.6
COc1ccccc1N1CCN(C(=O)CCCCCn2c(=O)[nH]c3ccsc3c2=O)CC1	103.3	-1.8	96.7	100.1	98.1	96.8
CCCCNC(=O)c1ccccc1C(=O)NCCCC	98.0	1.4	95.9	101.3	95.8	99.1
CCN(CC)c1ccc(C(NC(C)=O)NC(C)=O)cc1	92.6	7.4	95.7	96.0	91.3	x
Cc1[nH]n(-c2ccccc2)c(=O)c1C(C[N+](=O)[O-])c1ccc(Cl)cc1 (centres undefined)	110.1	-5.7	76.7	105.9	98.2	107.5
O=C(O)c1ccc(NS(=O)(=O)c2cc(Cl)sc2Cl)cc1	u	4.1	709.9*[may fluoresce violet]	u	77.7	41.4*[may fluoresce violet]
CC(Oc1ccc(Cl)cc1Cl)C(=O)NC1=NN(c2ccccc2)C(=O)C1 (centres undefined)	86.9	3.9	101.6	85.7	157.4*	75.3
CN(CC(=O)Nc1ccc(F)cc1)C(=O)CSc1nnc(Cc2ccccc2)o1	110.5	-0.5	104.3	111.3	107.7	116.1
CC(C)CC(O)(c1ccccc1)C(CN1CCOCC1)c1ccccc1 (centres undefined)	u	4.8	378.2*[may fluoresce violet]	u	79.9	22.4*[may fluoresce violet]
C[C@H](CO)N1C[C@H](C)[C@@H](CN(C)C(=O)Nc2ccc3c(c2)OCO3)Oc2ccc(NC(=O)Cn3cnnn3)cc2C1=O	x	68.4*	x	x	x	x
O=C(CCS(=O)(=O)c1ccc(F)cc1)N1CCOCC1	u	1.9	528.1*[may fluoresce violet]	13.5	89.5	65.8
O=C(O)Cn1c(-c2ccccc2)cc2ccccc21	87.5	7.1	110.2	97.0	102.0	97.3
COc1cc2[nH]c3c(Cl)ncnc3c2cc1OC	107.1	-12.8	127.6	105.3	108.8	109.5
CCCn1c(SCC(=O)N2CCc3ccccc32)n[nH]c1=O	112.1	-4.1	102.7	97.9	87.6	99.8
Oc1c(Br)cc(Br)cc1C=Nc1cccc2ncccc12	64.9	-3.6	92.4	69.6	191.3*	81.3
O=C(CSc1nccn1Cc1ccco1)Nc1ccccc1	99.6	-3.3	97.6	95.9	95.6	99.1
CCOc1ccccc1N(CC(=O)Nc1cccnc1)S(C)(=O)=O	u	-6.8	552.5*[may fluoresce violet]	x	98.5	40.3*[may fluoresce violet]
O=[N+]([O-])c1cc(-c2cnc3ccccc3n2)ccc1Oc1ccc(F)cc1	93.3	62.3*	99.4	94.3	100.7	94.9
C[C@H](CO)N1C[C@H](C)[C@@H](CN(C)Cc2ccc(Cl)c(Cl)c2)Oc2ccc(NC(=O)Cn3cnnn3)cc2C1=O	x	22.0	x	x	x	x
Cc1cc(C)n(CCNC(=O)CC2C(=O)NCCN2Cc2ccccc2C(F)(F)F)n1 (centres undefined)	94.9	-1.1	98.6	96.6	99.4	99.9
CCc1ccc(NC(=O)C(=O)NCC2CCCN2S(=O)(=O)c2cccs2)cc1 (centres undefined)	97.8	1.7	96.8	109.7	107.4	100.0
COc1ccc(C(=O)Nc2ccc(N3CCCC3)cc2)cc1	90.1	-11.0	99.4	97.3	105.2	95.1
SMILES	CIT2-GFP yeast	GASC-1 inh	MEP2-GFP yeast	AGP1-GFP MLPCN	LAP4 TOR yeast	RPL19A TOR yeast
COc1ccc(CNC(=O)c2nccnc2CO)cc1	101.6	1.1	111.4	99.1	108.0	104.3
O=C1Nc2ccccc2C(=O)C1(Cl)Cc1ccccc1 (centres undefined)	115.9	-18.5	85.6	55.5	184.1*	x
COc1ccccc1N(CC(=O)NC1CCCC1)C(=O)CCCC(=O)Nc1ccccn1	x	-9.3	x	x	x	x
O=S(=O)(c1ccc(F)cc1)N1CCN(C(=S)NCC2CCCO2)CC1 (centres undefined)	95.9	1.8	97.2	103.8	96.0	96.0
CSCC[C@H](NC(=O)c1ccc(Br)o1)c1nnc2ccccn12	u	-1.3	143.9	14.7	87.6	42.1*[may fluoresce violet]
O=C(c1ccco1)N1CCN(C(c2coc3ccc(Cl)cc3c2=O)c2nnnn2C2CCCC2)CC1 (centres undefined)	u	-12.4	416.1*[may fluoresce violet]	u	92.9	20.1*[may fluoresce violet]
COc1ccc(/C=N/N2CCN(Cc3ccc(C)cc3)CC2)cc1Br	97.4	3.3	100.9	97.4	88.9	99.9
CCOc1ccccc1N(CC(=O)NC1CCCC1)C(=O)CCCC(=O)Nc1ccccn1	u	12.8	201.8*[may fluoresce violet]	109.7	90.9	100.6
CCOC(=O)[C@H]1[C@H]2COc3ccc(OC)cc3[C@@H]2N2C(=O)c3cc(C)ccc3NC(=O)[C@@]12C	x	51.6*	x	x	x	x
CCc1nc(C(N)=O)c2[nH]c(=O)n(-c3ccc(OC)cc3OC)c2n1	u	-6.1	339.0*[may fluoresce violet]	u	113.9	43.1*[may fluoresce violet]
CCc1cccc(NC(=O)CCCn2c(=O)[nH]c3ccsc3c2=O)c1	104.5	3.2	110.8	107.1	100.4	109.2
CCOC(=O)c1c(-c2ccccc2)oc2ccc(O)c(CN(C)C)c12	103.0	-15.0	97.7	96.6	92.5	98.4
Cc1ccc(CO/N=C/c2c(O)cc(C)oc2=O)cc1	98.1	52.8	98.6	89.0	163.5*	99.3
COc1ccccc1NC(=O)c1ccccc1C(=O)N(C)Cc1ccccc1	112.6	-1.5	105.2	104.8	90.5	101.8
CCCCc1ncc(CN2CCC(n3nccc3NC(=O)c3ccccc3OC)CC2)[nH]1	100.4	-12.3	99.8	98.8	98.8	97.3
O=[N+]([O-])c1ccccc1OCCOc1ccccc1[N+](=O)[O-]	131.2	-9.6	529.8*	155.2*	167.3*	73.1
CCOCCCn1c(SC(C)C(=O)NCC2CCCO2)nc2sc(C)c(C)c2c1=O (centres undefined)	98.2	-0.8	102.2	103.9	108.6	102.0
CCOc1cc(C(=O)Nc2nnc(S(=O)(=O)N3CCOCC3)s2)cc(OCC)c1OCC	u	-10.4	210.2*[may fluoresce violet]	u	65.3	14.3*[may fluoresce violet]
COc1ccc(/C=C2/Sc3ccc(C(=O)N4CCc5ccccc5C4)cc3NC2=O)cc1	88.2	u	91.4	123.6	96.4	98.7
CCc1ccc(NC(=O)c2noc3c2CCc2ccccc2-3)cc1	u	7.9	237.1*[may fluoresce violet]	u	106.1	12.7*[may fluoresce violet]
C/C(=N\NC(=O)c1ccccc1Cl)c1ccccn1	105.8	-4.4	95.2	105.1	98.0	98.6
